In PubChem BioAssay AID1645857 (Buhrlage Lab, Dana-Farber Cancer Institute and Novartis …, 2021):
Hit rate of the full screen: of about 47,000 compounds, about 1,400 (3%) were called active. Shown is part of a subset that was picked to be rich in actives. A number with no mark means an inactive call. Rule as the data show it: active = inhibition above about 30%; inactive = the rest.

biological target: Ubiquitin carboxyl-terminal hydrolase 28 (Homo sapiens) (UniProt Q96RU2); experiment: inhibitors of human USP28 deubiquitinase (AID 1645857); settings: purified USP28, Ub-rhodamine cleavage fluorescence, 30 min; at 25 µM; active compounds read high
Sequence (Q96RU2 whole entry, looked up): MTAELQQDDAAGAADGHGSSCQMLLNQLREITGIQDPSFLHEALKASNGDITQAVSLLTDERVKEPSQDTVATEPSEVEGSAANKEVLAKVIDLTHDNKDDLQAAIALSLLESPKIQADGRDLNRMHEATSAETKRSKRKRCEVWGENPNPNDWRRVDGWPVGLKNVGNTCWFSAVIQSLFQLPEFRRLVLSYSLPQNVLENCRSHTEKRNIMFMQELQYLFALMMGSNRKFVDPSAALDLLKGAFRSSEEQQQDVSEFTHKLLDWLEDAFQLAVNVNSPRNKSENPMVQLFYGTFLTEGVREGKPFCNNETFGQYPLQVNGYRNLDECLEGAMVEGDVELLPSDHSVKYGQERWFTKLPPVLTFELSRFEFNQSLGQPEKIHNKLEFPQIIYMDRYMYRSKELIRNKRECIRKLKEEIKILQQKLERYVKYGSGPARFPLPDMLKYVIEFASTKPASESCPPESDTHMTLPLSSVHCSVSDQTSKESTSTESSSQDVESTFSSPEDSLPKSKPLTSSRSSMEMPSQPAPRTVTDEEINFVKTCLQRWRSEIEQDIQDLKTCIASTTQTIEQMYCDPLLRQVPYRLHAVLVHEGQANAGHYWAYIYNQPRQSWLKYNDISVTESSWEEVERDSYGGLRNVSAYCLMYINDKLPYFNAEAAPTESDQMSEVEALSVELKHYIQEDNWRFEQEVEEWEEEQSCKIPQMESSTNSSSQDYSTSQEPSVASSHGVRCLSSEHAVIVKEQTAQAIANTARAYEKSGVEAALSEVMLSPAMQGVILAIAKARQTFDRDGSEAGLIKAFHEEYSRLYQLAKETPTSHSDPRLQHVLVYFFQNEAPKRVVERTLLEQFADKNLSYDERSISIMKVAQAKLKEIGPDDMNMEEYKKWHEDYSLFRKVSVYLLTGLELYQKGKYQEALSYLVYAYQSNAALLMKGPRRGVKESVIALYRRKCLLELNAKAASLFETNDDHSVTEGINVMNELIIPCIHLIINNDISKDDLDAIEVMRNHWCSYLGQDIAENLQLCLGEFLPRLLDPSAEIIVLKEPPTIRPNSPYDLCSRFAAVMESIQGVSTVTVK

Row | SMILES | inhibition
1 | Cc1cc(-c2cc(N)n(-c3ccccc3)n2)c(C)n1-c1cccc(C(F)(F)F)c1 | 3.89%
2 | CC(C)(C)c1ccc(C(=O)Nc2cccc(-c3nc4ncccc4o3)c2)cc1 | 2.33%
3 | CN1CCN(c2ncc3c(=O)n(CC4CCCO4)ccc3n2)CC1 (stereo unspecified) | -10.1%
4 | O=C(c1ccc[nH]1)N1CCCn2c(nc(Cn3ccnc3)cc2=O)C1 | 12.3%
5 | Cc1ccc(S(=O)(=O)NCC(c2ccc3c(c2)CCN3C)N2CCCC2)c(C)c1 (stereo unspecified) | -0.036%
6 | O[C@@H]1C[C@H]2CN(Cc3ccc(F)cc3)[C@H](Cc3ccccc3)CN2C1 | 2.96%
7 | CSc1ncccc1C(=O)OCc1ccc(Br)cc1 | 76.8% (active)
8 | CC(C)c1cc(N2CCN(CCc3ccccc3)CC2)n2c(nc3ccccc32)c1C#N | -23.5%
9 | Cc1ccc(C)c(CSC2=NCCN2C(=O)c2ccco2)c1 | 70.4% (active)
10 | Cc1cc(N)nc2c1c(C)nn2-c1ncc(C(F)(F)F)cc1Cl | -20.8%
11 | COc1ccc(/C=C/C(=O)Nc2ccc3c(c2)OCCO3)cc1Br | 76.8% (active)
12 | CCc1nc(SCC(=O)Nc2cccc3ccccc23)c2oc3ccccc3c2n1 | 2.85%
13 | CCn1cc(C(=O)OCC(=O)Nc2cc(F)ccc2F)c(=O)c2ccc(C)nc21 | -0.0765%
14 | COc1cc(-c2nc3sc4c(c3c(=O)[nH]2)CCC(C)C4)ccc1OCc1ccc(C)cc1 (stereo unspecified) | 13.3%
15 | CC(=O)c1ccc(NC(=O)CCCn2nc([N+](=O)[O-])cc2C)cc1 | 9.41%
16 | CCCc1nc2sc3c(N4CCC(C)CC4)ncnc3c2c2c1CCC2 | 2.73%
17 | COc1ccccc1CCNC(=O)CCc1c(C)c2ccc(O)c(C)c2oc1=O | 2.41%
18 | O=C(NCCc1ccccc1)c1ccc2c(=O)n(Cc3ccco3)c(=O)n(Cc3cccc([N+](=O)[O-])c3)c2c1 | 73.4% (active)
19 | COc1ccc(CCNC(=O)c2ccccc2OCc2ccc(F)cc2)cc1 | 10.8%
20 | c1cc(CNCc2ccc3c(c2)OCO3)ccn1 | -2.19%
21 | CC(CCc1ccccc1)NCc1c(C(=O)O)n(Cc2ccccc2F)c2ccccc12 (stereo unspecified) | 23%
22 | N#Cc1ccccc1Cn1c(=O)n(CCCC(=O)NCc2ccc(F)cc2)c(=O)c2ccccc21 | 8.1%
23 | O=C1COc2ccccc2N1Cc1noc(-c2ccccc2)n1 | 72.3% (active)

Row | SMILES | inhibition
24 | CC1CCCCN1CC(=O)N1CCc2cc(S(N)(=O)=O)ccc21 (stereo unspecified) | -35.3%
25 | O=C(CN1CCC2(CC=CCN(CCc3ccccc3)C2=O)CC1)Nc1ccc(F)cc1 | -25.4%
26 | COc1ccc(NS(=O)(=O)c2cc(NC(=O)/C=C/c3cccc(OC)c3)ccc2OC)cc1 | 19.1%
27 | O=C(Cn1cnc2ccccc21)N1CCCc2ccccc21 | 15.3%
28 | CC(C)CN1C[C@@]23CN(C(=O)NCCc4ccc(F)cc4)C[C@@H](C[C@@H]2S1(=O)=O)O3 | 32.3% (active)
29 | COC(=O)c1ccc(C(=O)NCC2(O)CCc3ccccc32)cc1 (stereo unspecified) | 6.5%
30 | Cc1c(C(=O)NC2CCCCC2)oc2ccccc12 | 3.81%
31 | COc1ccc2[nH]c3c(NCCCN4CCOCC4)ncnc3c2c1 | -8.4%
32 | Cn1cc(-c2nc(C(=O)Nc3ccc(F)cc3)cs2)c2cccnc21 | 21.1%
33 | Cc1cc(C)n2nc(C(=O)N(C)C(c3ccccc3)c3ccccc3)nc2n1 | 5.86%
34 | Cc1ccc(C(=O)Nc2nc3c(s2)CCC3C(=O)NCc2ccncc2)cc1 (stereo unspecified) | 37.1% (active)
35 | CCC(Oc1ccccc1)C(=O)NCc1ccc2c(c1)OCO2 (stereo unspecified) | 6.67%
36 | O=C(c1ccccc1F)N1CCCC1c1nccnc1-c1ncc[nH]1 (stereo unspecified) | 8.72%
37 | O=C1CO[C@H]2CN(Cc3ncc[nH]3)C[C@H]2N1c1ccccc1 | 19.7%
38 | O=C(c1ccc(N2CCCC2)nn1)N1CCN(c2ccccn2)CC1 | 2.13%
39 | O=C(c1cccc(Nc2ncccn2)c1)N1CCOCC2(C1)CN(c1ccccc1)C(=O)O2 (stereo unspecified) | -1.6%
40 | C=C(CCC(C(=O)O)[C@H]1[C@H](O)C[C@@]2(C)C3=C(CC[C@]12C)[C@@]1(C)CC[C@H](OC(C)=O)C(C)(C)[C@@H]1CC3)C(C)C (stereo partly specified) | 3.27%
41 | O=C(NC1CCCC1)c1ccccc1N1C(=O)[C@@H]2Cc3c([nH]c4ccccc34)C(c3ccc(F)cc3)N2C1=O (stereo partly specified) | -2.2%
42 | CCOc1ccc2nc3sc(C(=O)N4CCCC4)c(N)c3cc2c1 | -2.52%
43 | Cc1ccccc1Nc1nc(N)nc(CSc2ccccc2)n1 | -0.136%
44 | COc1ccc(NC(=O)CCC(=O)c2ccc3c(c2)OCCO3)cc1S(=O)(=O)Nc1ccc(Cl)cc1 | 16.3%
45 | CCOc1ccccc1NC(=O)Nc1cc(-c2nc3ccccc3o2)ccc1OC | 30.8% (active)
46 | CSc1ccccc1NC(=O)c1ccc(N2CCCC2)nn1 | 3.05%

Row | SMILES | inhibition
47 | O=C(NCc1noc(-c2ccccc2)n1)C1CCCC1 | -13.9%
48 | COc1ccc(N(Cc2cc(=O)[nH]c3ccccc23)C(=O)c2ccc(Cl)cc2)cc1 | 9.24%
49 | COc1ccc(NC(=O)c2cc(=O)[nH]c3ccccc23)cc1S(=O)(=O)N1CCOCC1 | -0.445%
50 | Cc1nc(C2CCCN(C(=O)c3cccnc3N)C2)nc2c1CC(=O)N2Cc1ccccc1 (stereo unspecified) | -6.04%
51 | CN1CCC(N(C)C(=O)c2ccc(Cl)c(S(=O)(=O)Nc3ccccc3C(=O)N(C)C3CCN(C)CC3)c2)CC1 | -0.184%
52 | Cc1ccc(-c2cc3n(n2)CCCN(C(=O)c2ccccn2)C3)cc1 | 0.0245%
53 | CC(=O)C(CC(=O)N1CCCC1)C(=O)Nc1ccc(Cl)cc1 (stereo unspecified) | 8.14%
54 | O=C(Nc1nnc(-c2cccc([N+](=O)[O-])c2)o1)C1CCN(S(=O)(=O)c2ccc3c(c2)CCC3)CC1 | 46.2% (active)
55 | COc1ccc(-c2cnc(SCCNC(=O)c3cccc(F)c3)[nH]2)cc1 | 12.3%
56 | CS(=O)(=O)c1ccc(Oc2ncc(-c3cccs3)cn2)cc1 | 3.89%
57 | O=C(NCCc1ccc(O)cc1)c1cc(Br)ccc1-n1cnnn1 | 8.86%
58 | Cc1ccc(-c2nnc(CCC(=O)O)o2)cc1 | -0.555%
59 | CC(C)C(=O)N1c2ncnn2C(c2ccc(Cl)cc2)CC1c1ccccc1 (stereo unspecified) | -5.15%
60 | N#Cc1cccc(CSc2ncnc(N)n2)c1 | 39.9% (active)
61 | O=C(Cn1cnc2c(sc3ccccc32)c1=O)Nc1ccc2c(c1)OCCO2 | 38.1% (active)
62 | COc1cccc(NC(=O)C(C#N)C(=O)C2CC2c2cccc(C)c2)c1 (stereo unspecified) | 26.5%
63 | CCOC(=O)c1cc2c(ccn2C)n1CC(=O)Nc1ccc2c(c1)OCCO2 | -34.6%
64 | CC1(C)CC(=O)C2=C(C1)Nc1ccccc1NC2c1ccccc1O (stereo unspecified) | 4.62%
65 | COCCN1C(=O)CCc2cc(NS(=O)(=O)c3cc(C)cc(C)c3)ccc21 | -19.5%
66 | Cc1ccc(CCNCc2c(C(=O)O)n(C)c3ccccc23)cc1 | -5.83%
67 | O=C(Nc1ccc2c(c1)OCO2)N1CCCCCC1 | -1.57%
68 | Cc1cccc(C)c1NC(=O)c1nnn(-c2ccc3noc(-c4ccccc4)c3c2)c1C | 8.24%
69 | COc1cc(NC(=O)c2noc3c2CCc2sccc2-3)cc(OC)c1 | 43.6% (active)

Row | SMILES | inhibition
70 | Fc1cccc(Nc2nc(-c3ccncc3)nc3c2CCC3)c1 | 5.32%
71 | CN1CCCN(C(=O)C2CCCCC2)CC1 | -7.1%
72 | COc1cc(-c2nnc(SCC(=O)Nc3ccc(Br)cc3)n2CCc2ccccc2)cc(OC)c1OC | -5.36%
73 | Cc1cccc(OCc2nnc(C3(c4ccc(F)cc4)CCOCC3)o2)c1 | 13.2%
74 | O=C(N[C@@H](Cc1ccccc1)C(=O)N1CCc2ccccc2C1)c1cccnc1 | 5.48%
75 | O=C(CSc1ncnc2c1oc1ccccc12)NC1CCCC1 | 46.9% (active)
76 | CCC(Cc1ccccc1)NS(=O)(=O)c1ccc2c(c1)NC(=O)CS2 (stereo unspecified) | 37.3% (active)
77 | Cc1cc(=O)[nH]c(C2CN(C(=O)c3cccc4c3OCCO4)CCO2)n1 (stereo unspecified) | -1.67%
78 | CSc1ncccc1C(=O)Nc1ccnn1C(C)c1ccncc1 (stereo unspecified) | -28.1%
79 | O=C(NCc1cccnc1)C1CCN(c2cnc(N3CCCCCC3)nc2)CC1 | 60.9% (active)
80 | COC(=O)c1ccc(C2Oc3ccccc3CN2c2ccccc2Cl)cc1 (stereo unspecified) | 34.3% (active)
81 | COc1ccccc1N1C(=O)c2ccccc2N2C(=O)c3ccccc3C12 (stereo unspecified) | 6.01%
82 | CN(C)CCCNC(=O)/C=C/c1ccc(OCc2c(F)cccc2Cl)cc1 | 34.5% (active)
83 | O=C(N[C@H]1C[C@@H]2C[C@H]1N(C(=O)c1ccc3c(c1)OCO3)C2)c1ccccc1 | -126%
84 | COc1ccc(-c2[nH]c3ccccc3c2SCCNC(=O)c2ccc(S(=O)(=O)N3CCOCC3)cc2)cc1 | 32.8% (active)
85 | COc1cccc(-c2cnc(C(O)c3sccc3C)[nH]2)c1 (stereo unspecified) | -14.5%
86 | CC(=O)c1ccc(N2CCN(CC(=O)c3c(N)n(Cc4ccccc4)c(=O)n(C)c3=O)CC2)cc1 | -11.8%
87 | Cc1nc2ccccc2n1CCNC(=O)c1ccccc1Cl | -3.71%
88 | O=C(Cn1c(=O)n(Cc2ccc3c(c2)OCO3)c(=O)c2ccccc21)NCc1ccco1 | 26.3%
89 | COc1ccc(NC(=O)CC[C@@H]2NC(=O)N([C@@H](C)c3ccccc3)C2=O)cc1 | 8.47%
90 | CNc1cccc(C2CN(C(=O)c3cnn4cccnc34)CCO2)n1 (stereo unspecified) | -3.02%
91 | CCc1cccc(NC(=O)C2CCN(c3ccncc3)CC2)c1 | 22%
